Experimental findings from PMC5540273 (PLoS ONE, 2017) are described below.

Common to all, as to settings: concentration: 1 μM,replicates: in singlicate; n = 1
For assay [1], the system named is DYRK1B.
The test system of assay [2] is DYRK2.
The subject of assay [3] is EGFR.
For assay [4], the system named is EIF2AK1.
Assay [5] deals with EPHA1.
Assay [6] deals with EPHA2.
In assay [7] the test system is EPHA3.
In assay [8] the test system is EPHA4.
Assay [9] relates to EPHA5.
The test system of assay [10] is EPHA6.
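Note: KINOMEscan kinase panel screen.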

For the compound `Cc1cc(C(=O)Nc2ccc(Oc3ccc4nc(NC(=O)C5CC5)cn4n3)cc2)nn1-c1ccccc1`, the “%Inh” value in assay [1] amounted to 0%; in assay [2], 0%; in assay [3], 0%; in assay [4] it was 0%; in assay [5], 45%; in [6], 29%. Besides, the “%Inh” value is on record as 0% in assay [7], 48% in assay [8], 6% in [9] and 46% in assay [10].
With `CN(C)CC(O)COc1ccc(Nc2nccc(-c3cnn4nc(N5CCOCC5)ccc34)n2)cc1` (stereo not drawn) [GW767488], the “%Inh” value was found to be 69% in [1]; 87% in [2]; 17% in assay [3]; 42% in [4]; 34% in [5]; 0% in assay [6]. For the same compound, the “%Inh” value in assay [7] turned out to be 9%; in assay [8], 8%; in assay [9], 9%; in assay [10], 0%.
In the case of `Nc1nc(Nc2ccccc2)cc(-c2ccc3c(N)n[nH]c3c2)n1` [GSK2225749], the “%Inh” value in assay [1] worked out at 19%; in [2], 88%; in assay [3], 16%; in assay [4] it was 0%; in assay [5] it was 0%; in [6], 32%. Besides, the “%Inh” value in assay [7], in [8], in [9] and in assay [10] was 0% in each case.
As for `CC(C)Nc1cc(-c2ccc3c(N)n[nH]c3c2)nc(N)n1` [GSK2221681], the “%Inh” value in assay [1] is 14%; in assay [2], 87%; in assay [3], 58%; in [4] it was 0%; in [5], 0%; in assay [6] it was 0%. The “%Inh” value in [7], in [8], in [9] and in [10] was 0% in each case.
With `Cl.Oc1cc(-c2nc(-c3ccccc3)[nH]c2-c2ccncc2)ccc1Cl` [SB-386023], the “%Inh” value is 0% in assay [1]; 5% in assay [2]; 20% in [3]; 0% in assay [4]; 59% in [5]; 0% in [6]. Also, the “%Inh” value came to 5% in [7], 0% in assay [8], 23% in [9] and 36% in [10].
Turning to `CN(C)CCOc1ccc(-c2cc(-c3c[nH]nc3-c3ccccn3)ccn2)cc1` [GW835314], the “%Inh” value is 22% in assay [1]; 17% in [2]; 28% in assay [3]; 93.7% in assay [4]; 18% in assay [5]; 10% in assay [6]. The “%Inh” value came out at 18% in [7], 90% in assay [8], 5% in assay [9] and 84% in assay [10].
Take `COc1ccc(C[C@@H](CN)NC(=O)c2cc(Br)c(-c3ccnc4[nH]ccc34)s2)cc1.Cl.Cl` [GSK1389063]: the “%Inh” value in assay [1] is given as 91.3%; in assay [2], 69%; in assay [3], 37%; in assay [4], 7%; in assay [5] it was 52%; in assay [6], 17%. Besides, the “%Inh” value in assay [7] was 44%; in [8], 25%; in [9], 0%; in assay [10] it was 33%.
For the compound `CCN(CC)CCOc1ccc(Nc2ncc3cc(-c4c(Cl)cccc4Cl)c(=O)n(C)c3n2)cc1` [SB-601273], the “%Inh” value in assay [1] was found to be 14%; in assay [2], 11%; in [4], 96.9%; in [5], 100%; in [6], 100%; in [7], 96.6%. For the same compound, the “%Inh” value in [8] is recorded as 100%; in assay [9], 99.8%; in [10] it was 97.9%.
`Cl.Cl.NC[C@H](CC1CCCCC1)NC(=O)c1cc(Br)c(-c2ccnc3[nH]ccc23)s1` [GSK1581427]: the “%Inh” value in assay [1] was 71%; in assay [2], 67%; in assay [3], 23%; in assay [4], 0%; in [5], 42%; in [6] it was 12%. Further, the “%Inh” value was 0% in assay [7], 13% in [8], 0% in assay [9] and 25% in assay [10].
As for `C[C@@H]1CCN(C(=O)CC#N)C[C@@H]1N(C)c1ncnc2[nH]ccc12`, the “%Inh” value was 0% in assay [1]; 0% in assay [2]; 6% in assay [4]; 6% in [5]; 0% in [6]; 0% in assay [7]. In addition, the “%Inh” value in assay [8], in assay [9] and in [10] was 0% throughout.
Take `Cl.Cl.Nc1nc(-c2ccc3c(N)n[nH]c3c2)cc(N2CCCC(NC(=O)c3ccccc3)C2)n1` (stereo not drawn) [GSK2286775]: the “%Inh” value in [1] was determined as 18%; in assay [2], 80%; in [3] it was 28%; in assay [4], 0%; in assay [5] it was 13%; in [6], 0%. Further, the “%Inh” value in [7] is reported as 0%; in assay [8] it was 15%; in [9], 0%; in assay [10] it was 6%.
For `C=CC(=O)Nc1cc2c(Nc3ccc(F)c(Cl)c3)ncnc2cc1OCCCN1CCOCC1` [GW781483], the “%Inh” value in [1] came out at 23%; in [2] it was 17%; in assay [4] it was 11%; in assay [5], 25%; in [6] it was 0%; in assay [7], 13%. For the same compound, the “%Inh” value amounted to 5% in assay [8] and 7% in assay [9].
As to `Cc1occc1-c1nc(N)c(OC[C@@H](N)Cc2c[nH]c3ccccc23)cc1-c1cc2c(C)n[nH]c2cn1` [GSK1660450], the “%Inh” value in [1] worked out at 91.6%; in [2], 92.1%; in [3], 97.2%; in assay [4], 12%; in [5] it was 16%; in assay [6], 13%. Besides, the “%Inh” value in [7] is on record as 30%; in assay [8] it was 14%; in assay [9] it was 0%; in assay [10], 32%.
